A short description of experiment [1]: BSK_CASM3C_SRB: Viability Assessment in the BioMAP Diversity Plus: CASM3C Assay (AID 2283050).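 Note: cells exposed to compound for 24 h.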 The conditions noted are these: primary human coronary artery smooth muscle cells.
Read-out in experiment [2]: Thrombomodulin, THBD (gene 7056)
Put plainly: BSK_CASM3C_Thrombomodulin: BioMAP Diversity Plus: CASM3C Assay for Thrombomodulin Biomarker Activity (AID 2283051).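 Note: thrombomodulin protein level measured by ELISA 24 h after dosing.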 The conditions noted are these: primary human coronary artery smooth muscle cells; actives raise or lower the signal.

Read-out in experiment [3]: Tissue Factor, F3 (gene 2152)
Put plainly: BSK_CASM3C_TissueFactor: BioMAP Diversity Plus: CASM3C Assay for Tissue Factor Biomarker Activity (AID 2283052).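 Note: cell surface tissue factor protein level read by ELISA.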 The conditions noted are these: primary human coronary artery smooth muscle cells; actives raise or lower the signal.

Read-out in experiment [4]: Interferon-gamma inducible Protein 10 (IP10), CXCL10 (gene 3627)
Put plainly: BSK_hDFCGF_IP10: BioMAP Diversity Plus: hDFCGF Assay for Interferon-gamma inducible Protein 10 (IP10) Biomarker Activity (AID 2283053). The conditions noted are these: primary human foreskin fibroblasts; actives raise or lower the signal. Put shortly: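 Primary human foreskin fibroblasts exposed to chemicals for 24 h. IP-10 measured by ELISA; changes fitted bidirectionally against DMSO baseline.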

Read-out in experiment [5]: Urokinase-type plasminogen activator receptor (uPAR), PLAUR (gene 5329)
The experiment in a line: BSK_CASM3C_uPAR: BioMAP Diversity Plus: CASM3C Assay for Urokinase-type plasminogen activator receptor (uPAR) Biomarker Activity (AID 2283054).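 Note: cell-surface uPAR protein level quantified by ELISA.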 The settings on record: primary human coronary artery smooth muscle cells; actives raise or lower the signal.

Read-out in experiment [6]: Vascular cell adhesion molecule 1 (VCAM1), VCAM1 (gene 7412)
The experiment in a line: BSK_CASM3C_VCAM1: BioMAP Diversity Plus: CASM3C Assay for Vascular cell adhesion molecule 1 (VCAM1) Biomarker Activity (AID 2283055).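 Note: VCAM-1 protein level quantified by ELISA on the cells.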 The settings on record: primary human coronary artery smooth muscle cells; actives raise or lower the signal.

Read-out in experiment [7]: Collagen III, COL3A1 (gene 1281)
The experiment in a line: BSK_hDFCGF_CollagenIII: BioMAP Diversity Plus: hDFCGF Assay for Collagen III Biomarker Activity (AID 2283056). The settings on record: primary human foreskin fibroblasts; actives raise or lower the signal. Put shortly:
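ELISA readout of Collagen III in human dermal (foreskin) fibroblasts, taken 24 h post-treatment. Gain or loss relative to DMSO vehicle fitted in both directions.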

Read-out in experiment [8]: Epidermal growth factor receptor (EGFR), EGFR (gene 1956)
The experiment in a line: BSK_hDFCGF_EGFR: BioMAP Diversity Plus: hDFCGF Assay for Epidermal growth factor receptor (EGFR) Biomarker Activity (AID 2283057). The conditions noted are these: primary human foreskin fibroblasts; actives raise or lower the signal. The essentials: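 Primary human foreskin fibroblasts (hDFCGF system), sampled 24 h after dosing; EGFR quantified by ELISA. Bidirectional fit relative to DMSO baseline; SRB total-protein staining in parallel cultures for cytotoxicity.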

Experiment [9] can be described thus: BSK_hDFCGF_Proliferation: Cell Proliferation Assessment in the BioMAP Diversity Plus: hDFCGF Assay (AID 2283059).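 Note: curves fitted for both rise and fall of signal versus DMSO baseline.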 The settings on record: primary human foreskin fibroblasts. Put shortly:
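Sub-confluent human foreskin fibroblast cultures receive test chemical […]. Relative cell number is quantified by sulforhodamine B staining (0.1%, after 10% TCA fixation) at 560 nm, with bidirectional fitting referenced to DMSO.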

Read-out in experiment [10]: Macrophage colony-stimulating factor (MCSF), CSF1 (gene 1435)
Put plainly: BSK_hDFCGF_MCSF: BioMAP Diversity Plus: hDFCGF Assay for Macrophage colony-stimulating factor (MCSF) Biomarker Activity (AID 2283060). The settings on record: primary human foreskin fibroblasts; actives raise or lower the signal. Put shortly:
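M-CSF levels read by ELISA at 24 h post-dosing in human skin fibroblasts. Parallel cultures stained with SRB assessed cytotoxicity at the same time point; response fitted in both directions against the DMSO baseline.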

The nature of experiment [11]: BSK_hDFCGF_SRB: Viability Assessment in the BioMAP Diversity Plus: hDFCGF Assay (AID 2283061).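 Note: cells exposed to compound for 24 h before the read.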 The settings on record: primary human foreskin fibroblasts. The essentials:
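Viability was read as total protein: after 10% TCA fixation, wells were stained with 0.1% sulforhodamine B and read at 560 nm. Primary human foreskin fibroblasts were dosed for 24 h, with bidirectional fitting versus DMSO.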

Read-out in experiment [12]: TIMP metallopeptidase inhibitor 1 (TIMP1), TIMP1 (gene 7076)
The experiment in a line: BSK_hDFCGF_TIMP1: BioMAP Diversity Plus: hDFCGF Assay for TIMP metallopeptidase inhibitor 1 (TIMP1) Biomarker Activity (AID 2283062). The conditions noted are these: primary human foreskin fibroblasts; actives raise or lower the signal. Put shortly: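 TIMP-1 measured by ELISA 24 h after chemical dosing of primary human skin fibroblasts, with gain or loss fitted relative to DMSO. Parallel SRB staining (560 nm) monitored overt cytotoxicity.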

Read-out in experiment [13]: Matrix Metallopeptidase 1 (MMP1), MMP1 (gene 4312)
Put plainly: BSK_hDFCGF_MMP1: BioMAP Diversity Plus: hDFCGF Assay for Matrix Metallopeptidase 1 (MMP1) Biomarker Activity (AID 2283064). The settings on record: primary human foreskin fibroblasts; actives raise or lower the signal. Put shortly:
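hDFCGF primary fibroblasts (human foreskin); chemical added; 24 h; MMP1 by ELISA; bidirectional fit vs DMSO.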

Read-out in experiment [14]: Vascular cell adhesion molecule 1 (VCAM1), VCAM1 (gene 7412)
Put plainly: BSK_hDFCGF_VCAM1: BioMAP Diversity Plus: hDFCGF Assay for Vascular cell adhesion molecule 1 (VCAM1) Biomarker Activity (AID 2283065).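 For AC50: VCAM-1 protein level quantified by ELISA after 24 h chemical exposure.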 The conditions noted are these: primary human foreskin fibroblasts; actives raise or lower the signal. Put shortly: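 ELISA readout of VCAM-1 on human dermal fibroblast primary cultures, 24 h after chemical exposure. Gain or loss of signal fitted in both directions against DMSO baseline.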

Read-out in experiment [15]: Plasminogen activator inhibitor-1 (PAI1), SERPINE1 (gene 5054)
The experiment in a line: BSK_hDFCGF_PAI1: BioMAP Diversity Plus: hDFCGF Assay for Plasminogen activator inhibitor-1 (PAI1) Biomarker Activity (AID 2283066). The settings on record: primary human foreskin fibroblasts; actives raise or lower the signal. Put shortly:
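Human foreskin fibroblast primary cells, 24 h chemical exposure; PAI-1 measured by ELISA. Bidirectional fitting relative to DMSO; parallel cultures stained with SRB for total protein to flag overt cytotoxicity.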

Read-out in experiment [16]: Intercellular Adhesion Molecule 1 (ICAM1), ICAM1 (gene 3383)
The experiment in a line: BSK_KF3CT_ICAM1: BioMAP Diversity Plus: KF3CT Assay for Intercellular Adhesion Molecule 1 (ICAM1) Biomarker Activity (AID 2283067). The settings on record: primary human keratinocytes with fibroblasts; actives raise or lower the signal. Put shortly:
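Cell-surface ICAM-1 was measured by ELISA 24 h after dosing primary human skin keratinocytes co-cultured with fibroblasts. Parallel SRB staining tracked overt cytotoxicity. Gain or loss of signal was fitted relative to DMSO.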

Read-out in experiment [17]: Interferon-gamma inducible Protein 10 (IP10), CXCL10 (gene 3627)
The experiment in a line: BSK_KF3CT_IP10: BioMAP Diversity Plus: KF3CT Assay for Interferon-gamma inducible Protein 10 (IP10) Biomarker Activity (AID 2283068). The conditions noted are these: primary human keratinocytes with fibroblasts; actives raise or lower the signal. The essentials:
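ELISA read-out of IP-10 after 24 h chemical dosing of human skin primary co-culture (keratinocytes, foreskin fibroblasts). Gain or loss of signal relative to DMSO, bidirectional curve fit.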

Experiment [18] in a line: BSK_KF3CT_SRB: Viability Assessment in the BioMAP Diversity Plus: KF3CT Assay (AID 2283069).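 Note: total protein by sulforhodamine B staining as a cytotoxicity measure; read 24 h after compound addition.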 The conditions noted are these: primary human keratinocytes with fibroblasts. The essentials: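 Keratinocytes co-cultured with foreskin fibroblasts (human primary); chemical added, 24 h; fix 10% TCA, stain 0.1% SRB, A560. Bidirectional fit vs DMSO.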

Calls of active or inactive are those of the source. Rule for the calls: active = hit-call score of the fitted dose curve at least 0.9, where 1 is the maximum; inactive = score below 0.9.

What is called AC50 is the midpoint of the concentration-response curve, whichever way the signal moves. Turning to `CC(C)[N+](C)(CCOC(=O)C1c2ccccc2Oc2ccccc21)C(C)C`, the outcome in experiment [1], in experiment [2], in experiment [3], in experiment [4], in experiment [5] and in experiment [6] was inactive. Also, the result in [7], in experiment [8], in [10], in experiment [11], in [12] and in [13] was inactive. In addition, the result in experiment [14], in experiment [15], in [16], in experiment [17] and in [18] was inactive. The AC50 in experiment [9] was 0.471 µM (active).

`CCOC(=O)/C=C\C(=O)OCC`: the outcome in [1], in experiment [2], in [3], in experiment [4], in [5] and in experiment [6] was inactive. In addition, the outcome in experiment [7], in [8], in [9], in experiment [10], in experiment [11] and in [12] was inactive. The result in [13], in experiment [14], in [15], in experiment [17] and in [18] was inactive.

As for `CCNc1nc(NC(C)(C)C)nc(OC)n1`, the result in [1], in [2], in [3], in experiment [4], in [5] and in experiment [6] was inactive. Besides, the outcome in experiment [7], in [8], in [9], in experiment [10], in [11] and in experiment [12] was inactive. For the same molecule, the result in experiment [13], in experiment [14], in experiment [15], in [17] and in [18] was inactive.

As to `C=CC(=O)OCC(C)OCC(C)OCC(C)OC(=O)C=C` (stereo not given), the AC50 was 20 µM (active) in experiment [1]; 2.28 µM (active) in experiment [3]; 14.4 µM (active) in experiment [4]; 8.9 µM (active) in experiment [5]; 15.3 µM (active) in experiment [6]; 35.7 µM (active) in experiment [7]. Further, the AC50 in experiment [8] is 33.4 µM (active); in experiment [9], 6.25 µM (active); in [10], 20 µM (active); in experiment [11], 6.59 µM (active); in [12] it was 11 µM (active); in [13], 27.5 µM (active). Besides, the AC50 in experiment [14] is 8.28 µM (active); in experiment [15], 6.86 µM (active); in [17], 28.1 µM (active); in [18] it was 31.9 µM (active). Moreover, the outcome in experiment [2] was inactive.

Regarding `CC(CCC(=O)O)(c1ccc(O)cc1)c1ccc(O)cc1`, the outcome in experiment [1], in [2], in experiment [3], in experiment [4], in [5] and in [6] was inactive. The result in experiment [7], in experiment [8], in experiment [9], in experiment [10], in [11] and in experiment [12] was inactive. Moreover, the outcome in experiment [13], in experiment [14], in experiment [15], in [17] and in [18] was inactive.

Consider `C=C(C)C(=O)OCCCCCCCCCCCC`, for which the outcome in [1], in experiment [2], in [3], in experiment [4], in experiment [5] and in experiment [6] was inactive. The outcome in experiment [7], in [8], in experiment [10], in experiment [11], in [12] and in experiment [13] was inactive. Besides, the result in experiment [14], in [15], in experiment [17] and in [18] was inactive. Further, in experiment [9], the AC50 is 11.7 µM (active).

On to `C=CC(=O)NC(C)(C)C`, for which the result in experiment [1], in experiment [2], in experiment [3], in [4], in [5] and in experiment [6] was inactive. Also, the result in experiment [7], in [8], in [9], in experiment [10], in [11] and in [12] was inactive. The result in [13], in experiment [14], in experiment [15], in [17] and in experiment [18] was inactive.

(Values after PubChem BioAssay (EPA / NIEHS).)
